FAK blocker: FAK (human) kinase inhibition | Q05397 | biochemical FAK kinase activity assay | inhibition, %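 (tested at 7 µM)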 | 97,000 tested, 0.84% active | AID 727; in the data active = inhibition above about 19%;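 also: 0% = DMSO and 100% = reference compound high control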
ERb SRC1 inh: ER-beta (human) coactivator binding inhibition | Q92731 | TR-FRET ER-beta LBD / SRC1-Cy5 peptide binding; receptor agonist-loaded with 1 µM estradiol | inhibition, % at 25.6 µM | 86,000 tested, 1.3% active | AID 633;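 active = compounds whose percent inhibition of the receptor-coactivator binding signal exceeds about 50% in the single-dose screen, limit read from the data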;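 also: 0% = receptor plus peptide wells without compound and 100% = peptide-only wells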
Target sequence (Q92731 whole entry, looked up, the tested form may be a part): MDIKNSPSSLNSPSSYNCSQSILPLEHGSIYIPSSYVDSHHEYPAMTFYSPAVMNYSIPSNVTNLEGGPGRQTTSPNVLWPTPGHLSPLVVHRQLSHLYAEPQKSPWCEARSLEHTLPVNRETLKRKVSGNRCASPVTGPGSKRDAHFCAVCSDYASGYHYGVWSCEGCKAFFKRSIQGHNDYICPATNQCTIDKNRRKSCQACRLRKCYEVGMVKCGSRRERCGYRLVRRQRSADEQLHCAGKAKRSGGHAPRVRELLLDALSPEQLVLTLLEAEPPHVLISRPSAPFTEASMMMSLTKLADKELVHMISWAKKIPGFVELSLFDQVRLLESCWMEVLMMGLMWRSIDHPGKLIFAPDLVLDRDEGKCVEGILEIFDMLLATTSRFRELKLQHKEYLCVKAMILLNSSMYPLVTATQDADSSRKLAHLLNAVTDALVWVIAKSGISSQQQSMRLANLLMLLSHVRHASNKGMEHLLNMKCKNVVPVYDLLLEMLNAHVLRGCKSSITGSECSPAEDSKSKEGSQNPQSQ
Smad3 FoxH1 inh: Smad3 (human) transcription factor binding inhibition | inhibition, % at 25 µM | P84022 | 88,000 tested, 0.29% active | TR-FRET Smad3/Dy647-FoxH1 peptide binding, europium anti-His;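 active = compounds that reduce the energy-transfer binding signal between the protein and its labelled peptide by more than half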;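 also: 0% = Smad3 plus labelled peptide maximal FRET and 100% = peptide-only background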
ERa SRC1 inh: ER-alpha (human) coactivator binding inhibition. P03372. TR-FRET ER-alpha LBD / SRC-1 peptide, estradiol-bound. inhibition, % at 25.6 µM. 86,000 tested, 1.7% active; in the data active = inhibition above about 50%;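 also: 0% = receptor plus peptide control and 100% = peptide only without receptor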
ERa SRC1 pot: enhances coactivator binding to human estrogen receptor alpha | AID 639 | TR-FRET ERalpha-LBD/SRC-Cy5 coactivator binding, 2 h; 100 = basal binding, no effect | P03372 | 86,000 tested, 1.3% active | coactivator binding (% of control), % at 25.6 µM; in the data active = activity above about 200%;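 also: binding measured in presence of low estradiol as agonist stimulus; 0% = peptide alone without receptor and 100% = receptor with peptide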
Active calls of the source: *; [ ] = remark or other dose. An excerpt weighted towards active compounds, which were near 3.3% of everything screened.

`CC(=O)Nc1ccc(S(=O)(=O)NC(C(=O)O)C(C)C)cc1` (stereo not given) gave FAK blocker 1, ERb SRC1 inh 66*[fluorescence artefact?], Smad3 FoxH1 inh 0, ERa SRC1 inh -12 and ERa SRC1 pot 105.
CCCC1=NN2C(=N)/C(=C\c3ccc(SCc4ccco4)o3)C(=O)N=C2S1 was read as FAK blocker 11, ERb SRC1 inh 70*, Smad3 FoxH1 inh 10, ERa SRC1 inh 84*[fluorescence artefact?] and ERa SRC1 pot 61.
CC(C)(C)c1cc(Br)c(O)c(CN(Cc2cc(C(C)(C)C)cc(Br)c2O)C2CCCCC2)c1 was read as Smad3 FoxH1 inh 5.
For Cc1occc1C(=O)NCc1cccc(CNC(=O)c2ccoc2C)c1 the results were FAK blocker 5, ERb SRC1 inh -8, Smad3 FoxH1 inh 9, ERa SRC1 inh 65* and ERa SRC1 pot 131.
Screening Nc1ncnc2nc[nH]c12.Nc1ncnc2nc[nH]c12.[Cl][Pt]([Cl])([Cl])[Cl] returned Smad3 FoxH1 inh 71*.
Screening O=C(Cn1nnc(-c2ccccc2NC(=O)c2ccco2)n1)NC1CCCCC1 returned FAK blocker 4, ERb SRC1 inh 21, Smad3 FoxH1 inh -14, ERa SRC1 inh 47 and ERa SRC1 pot 288*[fluorescence artefact?].
Screening CC(C)c1ccccc1NC(=O)c1cnccn1 returned FAK blocker -1, ERb SRC1 inh -3, Smad3 FoxH1 inh -16, ERa SRC1 inh 0 and ERa SRC1 pot 88.
`Cc1ccc2nc(-c3cccc(-c4nc5ccc(C)cc5o4)n3)oc2c1` gave ERb SRC1 inh 12, Smad3 FoxH1 inh -8, ERa SRC1 inh 7 and ERa SRC1 pot 248*[fluorescence artefact?].
For Cc1ccc(S(=O)(=O)N2CCC(C(=O)N[C@H](C(=O)NCc3ccco3)C(C)C)CC2)cc1 the results were FAK blocker 1, ERb SRC1 inh 50*[fluorescence artefact?], Smad3 FoxH1 inh 0, ERa SRC1 inh 57*[fluorescence artefact?] and ERa SRC1 pot 98.
For C=C1CCO[C@@]2([C@H](O)[C@@](C)(O)CO)NC(=O)[C@]1(O)NC2=O the results were Smad3 FoxH1 inh 10.
Screening CCOc1ccc(OCC)c(NC(=O)CSc2nnnn2CC)c1 returned FAK blocker 0, ERb SRC1 inh 1, Smad3 FoxH1 inh 5, ERa SRC1 inh -9 and ERa SRC1 pot 91.
Screening O=C(O)C1Nc2c(O)cccc2C2C=CCC12 (stereo not given) returned ERb SRC1 inh 99*[fluorescence artefact?], Smad3 FoxH1 inh 40, ERa SRC1 inh 99*[fluorescence artefact?] and ERa SRC1 pot -6.
`O=C1C2C3C=CC(C3)C2C(=O)N1c1cccc2cccnc12` (stereo not given) gave FAK blocker 0, ERb SRC1 inh 51*, Smad3 FoxH1 inh -4, ERa SRC1 inh 40 and ERa SRC1 pot 65.
`Cc1csc(N/N=C/c2ccc(O)c([N+](=O)[O-])c2)n1` gave FAK blocker 0, ERb SRC1 inh 99*[fluorescence artefact?], Smad3 FoxH1 inh 14, ERa SRC1 inh 99*[fluorescence artefact?] and ERa SRC1 pot 4.
`Cc1ccc(S(=O)(=O)N(C)c2ccc(OCC(=O)OCc3c(C)noc3C)cc2)cc1` gave FAK blocker 8, ERb SRC1 inh -9, Smad3 FoxH1 inh 2, ERa SRC1 inh -9 and ERa SRC1 pot 106.
`O=C(CN1CCN(Cc2ccc(Cl)cc2)C1=O)NCCCN1CCN(c2ccc(F)cc2)CC1` gave FAK blocker 1, ERb SRC1 inh -4, Smad3 FoxH1 inh 6, ERa SRC1 inh -5 and ERa SRC1 pot 277*[fluorescence artefact?].
Cc1ccc(S(=O)(=O)N2CCOCC2)cc1NC(=O)COC(=O)CSc1ccc(Br)cc1C was read as FAK blocker 0.
COCc1cc(=O)n2[nH]c(-c3ccsc3-n3c(C)ccc3C)cc2n1 was read as FAK blocker 1, ERb SRC1 inh 42, Smad3 FoxH1 inh 7, ERa SRC1 inh 31 and ERa SRC1 pot 41.
`C/C(=N\NC(=O)c1ccncc1)c1ccccc1Cl` gave Smad3 FoxH1 inh -7.
Screening CCN(CC)S(=O)(=O)c1ccc(NCc2ccccc2)nc1 returned FAK blocker 4, ERb SRC1 inh -7, Smad3 FoxH1 inh 9, ERa SRC1 inh 2 and ERa SRC1 pot 94.
For COc1cc2c3cc1Oc1c(OC)c(OC)cc4c1[C@@H](Cc1ccc(O)c(c1)Oc1ccc(cc1)C[C@@H]3N(C)CC2)CN(C)C4 the results were Smad3 FoxH1 inh -7.
Screening COc1ccc(C(=O)Nc2ccccc2C(=O)NC(C(=O)NCc2ccco2)C(C)C)cc1 (stereo not given) returned FAK blocker 17, ERb SRC1 inh 39, Smad3 FoxH1 inh -14, ERa SRC1 inh 40 and ERa SRC1 pot 242*[fluorescence artefact?].
For O=C(c1ccc2c(c1)[nH]c(=S)n1c3ccccc3nc21)N1CCN(c2ncccn2)CC1 the results were FAK blocker -1, ERb SRC1 inh -4, Smad3 FoxH1 inh 0, ERa SRC1 inh 51*[fluorescence artefact?] and ERa SRC1 pot 73.
For CCSc1nc2c(cnn2-c2ccc(C)cc2)c(=O)[nH]1 the results were ERb SRC1 inh 23, Smad3 FoxH1 inh 4, ERa SRC1 inh -19 and ERa SRC1 pot 628*.
For Cc1ccc2c(c1)c(=O)c1c3n2CCN(C(=O)CCl)C3CC1 (stereo not given) the results were FAK blocker 12, ERb SRC1 inh 72*, Smad3 FoxH1 inh 9, ERa SRC1 inh 83*[fluorescence artefact?] and ERa SRC1 pot 29.
COC(=O)c1ccc2c(=O)n(CC3CCCO3)c(SCC(=O)Nc3ccccc3OC)nc2c1 (stereo not given) was read as FAK blocker 7, ERb SRC1 inh 6, Smad3 FoxH1 inh 1, ERa SRC1 inh 18 and ERa SRC1 pot 134.
Screening O=C(Nc1cnc2ccccn2c1=O)c1ccc(F)cc1 returned FAK blocker 0, ERb SRC1 inh 65*, Smad3 FoxH1 inh 31, ERa SRC1 inh 6 and ERa SRC1 pot 122.
For Cc1ccc2nc(-c3ccc(SCC(=O)O)nc3)[nH]c2c1 the results were FAK blocker -7.
For O=S(=O)(NCCc1csc(-c2cccnc2)n1)c1ccc(Cl)s1 the results were FAK blocker 16, ERb SRC1 inh 41, Smad3 FoxH1 inh -6, ERa SRC1 inh 83* and ERa SRC1 pot 32.
For CC1(C)N=C(N)N=C(N)N1c1cccc(OCc2cccc(N)c2)c1 the results were Smad3 FoxH1 inh 11.
`CC(=O)Nc1nc(CC(C)C)cc2c1c(=O)oc1ccccc12` gave FAK blocker 0, ERb SRC1 inh 43, Smad3 FoxH1 inh -14, ERa SRC1 inh 1 and ERa SRC1 pot 107.
Screening Cc1c(NC(=O)CSc2nc3ccccc3s2)c(=O)n(-c2ccccc2)n1C returned FAK blocker -1, ERb SRC1 inh -17, Smad3 FoxH1 inh -9, ERa SRC1 inh 4 and ERa SRC1 pot 98.
Screening O=C(c1cc(-c2ccco2)on1)N1CCCc2ccccc21 returned FAK blocker 9, ERb SRC1 inh 52*, Smad3 FoxH1 inh 10, ERa SRC1 inh 66* and ERa SRC1 pot 95.
For Cn1c(O)c(C(C#N)=C2N=c3ccccc3=N2)c2ccccc21 the results were FAK blocker -1, ERb SRC1 inh 48, Smad3 FoxH1 inh 18, ERa SRC1 inh 80*[fluorescence artefact?] and ERa SRC1 pot 68.
N#CC(CC(=O)O)=C(c1ccccc1)c1ccccc1 was read as Smad3 FoxH1 inh -4.
`O=C(Cn1nnc(-c2ccccc2NC(=O)c2cccs2)n1)Nc1ccccc1` gave FAK blocker 1, ERb SRC1 inh 57*[fluorescence artefact?], Smad3 FoxH1 inh -5, ERa SRC1 inh 65*[fluorescence artefact?] and ERa SRC1 pot 200*[fluorescence artefact?].
For COc1cccc(C2CC(=O)N3CN(c4ccccc4F)CSC3=C2C#N)c1 (stereo not given) the results were FAK blocker -2, ERb SRC1 inh -15, Smad3 FoxH1 inh 7, ERa SRC1 inh -8 and ERa SRC1 pot 87.
